From PubChem BioAssay (EPA / NIEHS)
Results filed as inconclusive are left out. Active and inactive are the calls of the source. The calls were made as follows, unless noted: active = hit-call score of the fitted dose curve at least 0.9, where 1 is the maximum; inconclusive = response in the unintended direction; inactive = score below 0.9.

Columns and labels:
[1] = Tanguay_ZF_120hpf_EYE_legacy: (Legacy) Oregon State University Tanguay Lab 120 Hour Post-fertilization zebrafish Assay for Eye Malformation (AID 2283636);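 also: binary presence or absence of eye malformation scored by brightfield in 120 hpf larvae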
Outline: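 Dechorionated Tropical 5D zebrafish embryos, one per well from 6 hpf, static exposure to 120 hpf at 28C, 0.64% DMSO. Eye malformation scored present/absent by brightfield; dead embryos not scored.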

[2] = Tanguay_ZF_120hpf_SNOU_legacy: (Legacy) Oregon State University Tanguay Lab 120 Hour Post-fertilization zebrafish Assay for Snout Malformation (AID 2283637)
Outline: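 Dechorionated tropical 5D wild-type zebrafish embryos exposed statically from 6 to 120 hpf at 28C, one per well, in 0.64% DMSO. Snout malformation scored as present/absent by brightfield at 120 hpf; dead embryos not scored.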

[3] = Tanguay_ZF_120hpf_OTIC_legacy: (Legacy) Oregon State University Tanguay Lab 120 Hour Post-fertilization zebrafish Assay for Otic Vesicle Malformation (AID 2283639)
Outline: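 Tropical 5D wild-type zebrafish embryos statically exposed in 0.64% DMSO at 28C until 120 hpf; 5uM trimethyltin chloride as positive control. Otic vesicle malformation scored present/absent by brightfield; dead embryos not scored; gain fitted versus DMSO.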

[4] = Tanguay_ZF_120hpf_PE_legacy: (Legacy) Oregon State University Tanguay Lab 120 Hour Post-fertilization zebrafish Assay for Pericardial Edema (AID 2283640);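 as to AC50: potency for increased incidence of pericardial edema versus DMSO baseline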
Outline: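 Read-out is the presence or absence of pericardial edema at 120 hpf under brightfield, with gain of signal fitted against DMSO controls. Larvae (5D wild-type) were statically exposed at 28C with 0.64% final DMSO.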

[5] = Tanguay_ZF_120hpf_BRAI_legacy: (Legacy) Oregon State University Tanguay Lab 120 Hour Post-fertilization zebrafish Assay for Brain Malformation (AID 2283641)
Outline: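 Brain malformation in Tropical 5D zebrafish was recorded as a binary endpoint after static compound exposure from early development to 120 hpf at 28C. Activity was analysed against DMSO as negative control.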

[6] = Tanguay_ZF_120hpf_SOMI_legacy: (Legacy) Oregon State University Tanguay Lab 120 Hour Post-fertilization zebrafish Assay for Somite Malformation (AID 2283647)
Outline: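 5D WT zebrafish; chorion removed 4 hpf; 1 embryo/well from 6 hpf; static exposure to 120 hpf, 28C, 0.64% DMSO final. Endpoint: somite malformation, binary, brightfield. Mortality excluded.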

[7] = Tanguay_ZF_120hpf_PFIN_legacy: (Legacy) Oregon State University Tanguay Lab 120 Hour Post-fertilization zebrafish Assay for Pectoral Fin Malformation (AID 2283648);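 also: each larva judged yes or no for fin defect by brightfield with dead larvae skipped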
Outline: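 Dechorionated Tropical 5D wild-type zebrafish embryos, one per well, statically exposed from 6 to 120 hpf at 28C with 0.64% DMSO final. Pectoral fin malformation scored present/absent by brightfield at 120 hpf; not scored in dead embryos.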

[8] = Tanguay_ZF_120hpf_CFIN_legacy: (Legacy) Oregon State University Tanguay Lab 120 Hour Post-fertilization zebrafish Assay for Caudal Fin Malformation (AID 2283649)
Outline: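 Embryos were collected from Tropical 5D wild-type adults and dechorionated at 4 hpf. At 6 hpf each was exposed, one per well, at 0.64% DMSO and 28C. At 120 hpf fin morphology was scored; dead embryos were excluded.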

[9] = Tanguay_ZF_120hpf_PIG_legacy: (Legacy) Oregon State University Tanguay Lab 120 Hour Post-fertilization zebrafish Assay for Pigmentation Malformation (AID 2283650)
Outline: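 Dechorionated Tropical 5D wild-type embryos, one per well from 6 hpf, statically exposed at 28C in the dark until 120 hpf, 0.64% DMSO final. Pigmentation scored present/absent by brightfield microscopy; dead embryos not scored; fitted versus DMSO.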

[10] = Tanguay_ZF_120hpf_CIRC_legacy: (Legacy) Oregon State University Tanguay Lab 120 Hour Post-fertilization zebrafish Assay for Circulatory Malformation (AID 2283651)
Outline: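 Dechorionated wild-type 5D zebrafish embryos, one per well, statically exposed from 6 to 120 hpf at 28C with 0.64% DMSO; circulatory malformation scored present/absent by brightfield microscopy at 120 hpf, dead embryos excluded.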

[11] = Tanguay_ZF_120hpf_SWIM_legacy: (Legacy) Oregon State University Tanguay Lab 120 Hour Post-fertilization zebrafish Assay for Swim Bladder Malformation (AID 2283654);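 also: swim bladder malformation in each larva scored yes or no under brightfield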
Outline: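 Dechorionated wild-type Tropical 5D zebrafish embryos, one per well from 6 hpf, were statically exposed at 28C until 120 hpf in 0.64% DMSO. Swim bladder malformation scored as present/absent by brightfield microscopy; not scored in dead larvae.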

[12] = Tanguay_ZF_120hpf_TRUN_legacy: (Legacy) Oregon State University Tanguay Lab 120 Hour Post-fertilization zebrafish Assay for Truncated Body (AID 2283655)
Outline: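 5D wild-type larvae; pronase dechorionation; static exposure 6→120 hpf, 28C; DMSO 0.64% final; 5uM trimethyltin chloride positive control. Readout: presence/absence of truncated body, analyzed relative to DMSO.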

[13] = read-out: ABC Transporter (ABCB1), ABCB1 (gene 5243); assay: CLD_ABCB1_6hr: CellzDirect (CLD) Gene Expression Assay for ABC Transporter (ABCB1) at 6 hours (AID 2283659);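 also: hits raise ABCB1 transcript above the DMSO vehicle baseline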
Outline: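 Primary human hepatocytes (two donor preparations) dosed daily for two days with chemicals at multiple concentrations, 0.2% DMSO vehicle; harvested 6 h post-dose. ABCB1 mRNA induction quantified by qNPA chemiluminescence; gain-of-signal fitted versus DMSO.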

[14] = read-out: Broad substrate specificity ATP-binding cassette transporter ABCG2 (Homo sapiens) (UniProt Q9UNQ0); assay: CLD_ABCG2_6hr: CellzDirect (CLD) Gene Expression Assay for ABC Transporter (ABCG2) at 6 hours (AID 2283660)
Outline: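 Primary human hepatocytes dosed daily with chemicals at multiple concentrations (0.2% DMSO vehicle), harvested 6 h after dosing. ABCG2 mRNA induction read by quantitative nuclease protection assay (qNPA) chemiluminescence; gain of signal fitted against DMSO baseline.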

[15] = read-out: xenobiotic metabolism (CYP1A1), CYP1A1 (gene 1543); assay: CLD_CYP1A1_6hr: CellzDirect (CLD) Gene Expression Assay for xenobiotic metabolism (CYP1A1) at 6 hours (AID 2283661);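 as to AC50: potency for transcript induction above DMSO vehicle baseline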
Outline: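 Primary human hepatocytes from two donors, compound versus 0.2% DMSO vehicle. CYP1A1 mRNA measured 6 h after dosing by quantitative nuclease protection assay with chemiluminescent read-out; induction fitted relative to DMSO, cytotoxicity flagged by microscopy.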

[16] = Tanguay_ZF_120hpf_NC_legacy: (Legacy) Oregon State University Tanguay Lab 120 Hour Post-fertilization zebrafish Assay for Notochord and Tail Malformation (AID 2283656)
Outline: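 Dechorionated Tropical 5D wild-type zebrafish embryos, one per well from 6 hpf, statically exposed to 120 hpf at 28C in 0.64% DMSO final. Notochord distortion scored present/absent by brightfield; dead embryos excluded.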

[17] = Tanguay_ZF_120hpf_JAW_legacy: (Legacy) Oregon State University Tanguay Lab 120 Hour Post-fertilization zebrafish Assay for Jaw Malformation (AID 2283638);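 as to AC50: active means more embryos with jaw malformation than DMSO controls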
Outline: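 Static waterborne exposure of dechorionated wild-type (Tropical 5D) zebrafish from 6 to 120 hpf at 28C, 0.64% DMSO vehicle; 5uM trimethyltin chloride served as positive control. Jaw morphology recorded as binary at 120 hpf.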

[18] = read-out: solute carrier (SLC10A1), SLC10A1 (gene 6554); assay: LTEA_HepaRG_SLC10A1: Life Technologies and Expression Analysis (LTEA) Assay for solute carrier (SLC10A1) using HepaRG (AID 2283657; active = hit-call score of the fitted dose curve at least 0.9, where 1 is the maximum; inactive = score below 0.9); details: mRNA level, 48 h; actives raise or lower the signal
Outline: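 HepaRG cells (single lot) exposed 48 h in serum-free induction medium, 8-point half-log series from 100 uM top in 0.5% DMSO, duplicate. SLC10A1 mRNA by qRT-PCR normalised to ACTB, GAPDH, POLR2A; bidirectional fit versus DMSO.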

[19] = read-out: matrix metalloproteinase-1 (MMP1), MMP1 (gene 4312); assay: LTEA_HepaRG_MMP1: Life Technologies and Expression Analysis (LTEA) Assay for matrix metalloproteinase-1 (MMP1) using HepaRG (AID 2283658; active = hit-call score of the fitted dose curve at least 0.9, where 1 is the maximum; inactive = score below 0.9); details: mRNA level, 48 h; actives raise or lower the signal
Outline: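 Bidirectional concentration-response fitting relative to 0.5% DMSO gives the endpoint, derived from MMP1 mRNA levels (qRT-PCR) in human HepaRG cells treated 48 h with chemicals up to 100 uM.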

[20] = read-out: kallikrein-3 (KLK3), KLK3 (gene 354); assay: LTEA_HepaRG_KLK3: Life Technologies and Expression Analysis (LTEA) Assay for kallikrein-3 (KLK3) using HepaRG (AID 2283652; active = hit-call score of the fitted dose curve at least 0.9, where 1 is the maximum; inactive = score below 0.9); details: mRNA level, 48 h; actives raise or lower the signal
Outline: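 Differentiated human HepaRG cells in serum-free induction medium exposed 48 h in duplicate, eight-point half-log series from 100 uM in 0.5% DMSO. KLK3 mRNA by qRT-PCR, normalised to ACTB, GAPDH, POLR2A; bidirectional fit versus DMSO.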

Measured: AC50

Chain of Broad substrate specificity ATP-binding cassette transporter ABCG2 (Homo sapiens) (Q9UNQ0 whole entry, looked up): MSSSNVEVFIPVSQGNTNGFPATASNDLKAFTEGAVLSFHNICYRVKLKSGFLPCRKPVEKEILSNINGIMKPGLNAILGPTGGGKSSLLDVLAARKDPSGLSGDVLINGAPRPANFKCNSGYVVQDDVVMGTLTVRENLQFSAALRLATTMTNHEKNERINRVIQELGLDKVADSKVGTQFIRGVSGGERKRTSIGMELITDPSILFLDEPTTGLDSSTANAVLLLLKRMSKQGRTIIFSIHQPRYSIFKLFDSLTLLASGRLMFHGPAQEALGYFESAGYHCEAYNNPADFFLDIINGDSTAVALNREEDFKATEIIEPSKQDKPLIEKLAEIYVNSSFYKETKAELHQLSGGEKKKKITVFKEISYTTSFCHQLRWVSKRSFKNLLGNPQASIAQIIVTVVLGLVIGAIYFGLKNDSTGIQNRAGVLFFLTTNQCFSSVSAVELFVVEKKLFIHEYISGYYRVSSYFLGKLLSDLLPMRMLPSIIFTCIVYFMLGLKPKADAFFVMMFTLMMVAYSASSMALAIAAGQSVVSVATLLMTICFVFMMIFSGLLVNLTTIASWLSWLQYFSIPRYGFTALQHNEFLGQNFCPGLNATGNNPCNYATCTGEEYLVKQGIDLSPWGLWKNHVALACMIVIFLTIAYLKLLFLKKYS

CCCCSP(=O)(SCCCC)SCCCC
active: [15] 2.38 µM
not listed: [16] | [17] | [18] | [19] | [20]
inactive: all other assays above

CC(C)N(C(=O)SCC(Cl)=C(Cl)Cl)C(C)C
not listed: [8] | [17] | [18] | [19] | [20]
inactive: all other assays above

CC(C1CC1)C(O)(Cn1cncn1)c1ccc(Cl)cc1 (stereo not drawn)
active: [1] 9.92 µM | [2] 9.24 µM | [17] 24.7 µM | [4] 15.1 µM | [5] 22.6 µM | [7] 25.9 µM | [11] 32.6 µM | [15] 0.0103 µM
inactive: [8] | [9] | [12] | [16] | [13] | [14]

CCOP(=S)(OCC)Oc1ccc([N+](=O)[O-])cc1
active: [15] 3.67 µM
not listed: [7] | [9] | [10] | [14] | [18] | [19] | [20]
inactive: all other assays above

CCCCN(CC)c1c([N+](=O)[O-])cc(C(F)(F)F)cc1[N+](=O)[O-]
not listed: [6] | [9] | [10] | [12] | [20]
inactive: all other assays above

CC1(C(=O)Nc2ccc(O)c(Cl)c2Cl)CCCCC1
not listed: [3] | [10] | [15]
inactive: all other assays above

CC(C)=CC1C(C(=O)OCN2C(=O)C3=C(CCCC3)C2=O)C1(C)C (stereo not drawn)
not listed: [3] | [9] | [10] | [16] | [18] | [19] | [20]
inactive: all other assays above

CC[C@H](C)[C@H]1O[C@]2(C=C[C@@H]1C)C[C@@H]1C[C@@H](C/C=C(\C)[C@@H](O[C@H]3C[C@H](OC)[C@@H](O[C@H]4C[C@H](OC)[C@@H](NC)[C@H](C)O4)[C@H](C)O3)[C@@H](C)/C=C/C=C3\CO[C@@H]4[C@H](O)C(C)=C[C@@H](C(=O)O1)[C@]34O)O2
active: [18] 5 µM | [14] 29.5 µM
not listed: [6] | [8] | [9] | [10] | [13] | [15]
inactive: all other assays above

S=C1NCCN1
not listed: [7] | [10] | [15] | [17] | [18] | [19] | [20]
inactive: all other assays above

CCc1cccc(C)c1N(C(=O)CCl)C(C)COC (stereo not drawn)
not listed: [10] | [15] | [17] | [18] | [19] | [20]
inactive: all other assays above

Cc1cc(C2CC2)nc(Nc2ccccc2)n1
active: [15] 2.2 µM
not listed: [6] | [9] | [13] | [16] | [18] | [19] | [20]
inactive: all other assays above

CCNc1nc(Cl)nc(NC(C)(C)C#N)n1
inactive: [1] | [2] | [4] | [5] | [7] | [8] | [9] | [11] | [12] | [16] | [13]

CCOP(=S)(OCC)Oc1ccc2c(C)c(Cl)c(=O)oc2c1
active: [18] 70.7 µM
not listed: [3] | [10]
inactive: all other assays above

CN1COCN(Cc2cnc(Cl)s2)C1=N[N+](=O)[O-]
not listed: [6] | [8] | [10] | [15] | [18] | [19] | [20]
inactive: all other assays above

CCCOCC(=Nc1ccc(Cl)cc1C(F)(F)F)n1ccnc1
active: [15] 1.9 µM
not listed: [1] | [10] | [18] | [19] | [20]
inactive: all other assays above

O=[N+]([O-])c1cc(C(F)(F)F)c(Cl)c([N+](=O)[O-])c1Nc1ncc(C(F)(F)F)cc1Cl
inactive: [2] | [17] | [3] | [4] | [5] | [7] | [8] | [9] | [11] | [12]

CCOP(=O)(SC(C)CC)N1CCSC1=O (stereo not drawn)
not listed: [6] | [10] | [18] | [19] | [20]
inactive: all other assays above

CCCCOC(=O)[C@@H](C)Oc1ccc(Oc2ccc(C#N)cc2F)cc1
inactive: [1] | [2] | [17] | [4] | [8] | [9] | [12] | [16] | [13] | [15]
